In PubChem BioAssay (NCATS) one finds Potency data, which are given here for 40 compounds.

Results filed as inconclusive are left out. A call without a number means that no potency is given here. Activity calls are given as the source filed them. Calls come from the whole dose curve; as a rule, active = well fitted inhibition curve with a large enough effect; inconclusive = small, poorly fitted or top-dose-only effect; inactive = no such curve, though single readings can be large or run the other way.
Potency is the fitted concentration of half-maximal effect.

The assay can be described thus: qHTS for Inhibitors of the Aldehyde Dehydrogenase Family (ALDH1A2, ALDH1A3, ALDH2, ALDH3A1) (AID 2061307). For Potency: test system not described further here. Note: nearly all actives have a fitted effect of over 50% in size. The conditions noted are these: ALDH inhibition qHTS; series mostly up to 50.3 µM.
Regarding `COc1cc2nc(N3CCN(C)CC3)nc(N)c2cc1OC`, the Potency result is “inactive”. As to `NNC(=O)c1ccc2ccccc2n1`, the Potency result was “inactive”. The value for `Cc1cc(=O)n2[nH]c(NC(=O)c3ccccc3)nc2n1` was “inactive”; that for `O=C(c1ccco1)N1CCN(Cc2nc3ccccc3c(=O)n2-c2ccccc2[N+](=O)[O-])CC1` was “inactive”. For the compound `COCCn1cc(NC(=O)CSC(C)C)ccc1=O`, the Potency entry is “inactive”. The value for `COc1ccccc1C(=O)Nc1nc2nc(C)cc(=O)n2[nH]1` was “inactive”. The entry for `CN(C)C(C(=O)N1CCN(c2ccc(C#N)cc2)CC1)c1ccccc1F` (stereo not given) is “inactive”; for `CCN1CCC(N(CCc2ccccc2)Cc2ccccc2)CC1` it is “inactive”; for `Cc1ccc(CNC(=O)c2cc(=O)c3cc(C)ccc3o2)cc1` it is “inactive”. The entry for `CCOC(=O)Cc1ccc(NC(=O)n2ncc3cc(Cl)ccc32)cc1` is “inactive”; for `Cc1csc(-c2cccc(C(=O)Nc3ccc(F)c(F)c3F)c2)n1` it is “inactive”; for `O=C(Cn1c2ncccc2c(=O)n1-c1ccccc1)Nc1ccc(Cl)cc1C(F)(F)F` it is “inactive”. Turning to `CCc1ccc(NC(=O)c2cc3c(=O)n(Cc4cccnc4)ccc3nc2C)cc1`, the Potency result is “inactive”.

With `COc1ccc(NC(=O)c2ccc(N3CCOCC3)nc2)cc1`, the Potency entry is “inactive”.

For the compound `O=C(CSc1nc2ccccc2c(=O)[nH]1)Nc1nc(-c2ccc(Br)cc2)cs1`, the Potency entry was “inactive”.

Consider `O=C1CN(S(=O)(=O)c2cccc(C(=O)Nc3ccc(OC(F)(F)F)cc3)c2)CCN1`, for which the Potency result is “inactive”. In the case of `Cc1ccc(-n2ncc3c(Nc4cccc(C(=O)O)c4)ncnc32)cc1`, the Potency result was “inactive”.

On to `CCOc1ccccc1-n1c(CN2CCN(C(=O)c3ccco3)CC2)nc2cc(OC)c(OC)cc2c1=O`, for which the Potency result was “inactive”. The entry for `CCOC(=O)N1CCN(Cc2nc3cc(NC(=O)CC(C)C)ccc3n2C(C)C)CC1` is “inactive”; for `N#Cc1ccc(CN2CCC(N(CCc3ccccc3)Cc3ccccc3)CC2)cc1` it is “inactive”; for `COc1c(F)cc2[nH]c(C(=O)O)cc2c1F` it is “inactive”. The figure for `Cn1ccc(=Nc2ccc(NC(=O)c3ccc(N=c4ccn(C)c5ccc([N+](=O)[O-])cc45)cc3[N+](=O)[O-])cc2)cc1` is 5.65 µM (active); for `CCS(=O)(=O)c1nc(-c2ccc(Cl)cc2)cc(C(F)(F)F)n1` it is 4.47 µM (active); for `O=C(O)c1ccc(-c2ccc3ncnc(NCc4cccs4)c3c2)o1` it is “inactive”.

On to `CC(C)Oc1ccccc1NC(=O)N1CCN(c2ccccc2)CC1`, for which the Potency entry was “inactive”.

In the case of `CSc1ccc(-c2csc(N3CCC(C(N)=O)CC3)n2)cc1`, the Potency was 4 µM (active). The figure for `Cc1csc(-c2cc(-c3c(Cc4ccc(S(N)(=O)=O)c(F)c4)c(CC4CC4)nn3-c3nc(C(=O)O)cs3)ccc2F)c1` is 12.7 µM (active).

For the compound `O=C(O)c1csc(-n2[nH]c(-c3cc(F)ccc3F)cc2=O)n1`, the Potency entry was “inactive”. The value for `COc1ccc(-n2c(C)c(C(C)=O)c3cc(OC(=O)c4ccccc4OC(C)=O)ccc32)cc1` was “inactive”; that for `Cc1ccc(C)n1-c1ccccc1C(=O)O` was “inactive”. In the case of `O=C(O)c1csc(-n2[nH]c(-c3c(F)cccc3F)cc2=O)n1`, the Potency result is “inactive”.

For the compound `O=C(Nc1ncc(Cc2ccccc2F)s1)c1ccn(-c2ccccc2)n1`, the Potency result was “inactive”.

In the case of `CSc1sc(C(=O)NN)c2c1C(O)CCC2` (stereo not given), the Potency was 22.5 µM (active).

For `O=Cc1ccc(Sc2ccccn2)o1`, the Potency result is “inactive”. The entry for `C=CCn1c(Sc2ncc(C#N)cc2Cl)nnc1-c1ccccc1F` is “inactive”. With `CCN(CC)C(=O)c1ccc(Nc2ncnc3sc(C)c(C)c23)cc1`, the Potency was 6.31 µM (active). The value for `Cc1ccc(-c2cc3c(nn2)-c2ccccc2C3=O)cc1` was “inactive”. The figure for `COc1ccc(-n2c(C)cc(C3=NNC(=NC4CC4)SC3)c2C)cc1` is 4.49 µM (active); for `O=C(Nc1ccccc1OC(F)(F)F)c1csc(-c2ccc(F)cc2)n1` it is “inactive”. Consider `N#Cc1cccc(-c2ccc3nc(-c4ccccc4)cn3c2)c1`, for which the Potency entry was “inactive”.
